Most compounds without a hit are left out; they make up all but 7.9% or so of the library.
HCV inh: qHTS Assay for Inhibitors of Hepatitis C Virus (HCV). 3.4% of 340,000 active. Potency, µM (doses to about 41.8 µM), inactives show at the highest dose activity change, negative = inhibition, hits mostly inhibitors. Huh7.5.1 HCVcc-Cre infection, luciferase reporter, 44 h; active = well fitted inhibition curve with a large enough effect; inconclusive = small, poorly fitted or top-dose-only effect, or another doubt; inactive = no such curve, though single readings can be large or run the other way; note: potency is the fitted concentration of half-maximal effect
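Seed cells (1,000/well) for 4 h; treat with compound and infect with HCVcc-Cre, moi about 0.5. Incubate 44 h, then detect luciferase activity.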
Lassa entry inh: qHTS for Inhibitors of binding or entry into cells for Lassa Virus. 1.2% of 300,000 active. Potency, µM (highest dose often 37.9 µM), for the others: at the highest dose activity change, negative = inhibition, actives largely listed as inhibitors. Lassa virus pseudotype entry inhibition, cell reporter; calls by dose curve; tested in HEK293 cells; note: potency is the fitted concentration of half-maximal effect; nearly all actives have a fitted effect of over 50% in size
Marburg entry inh: qHTS for inhibitors of binding or entry into cells for Marburg Virus. Marburg virus pseudotyped entry inhibition, cell reporter. 1.8% of 300,000 active. Potency, µM (titrated, usually from 37.8 µM), for inactives: at the top dose activity change, negative = inhibition, most hits filed as inhibitors. AID 540276, 2011; calls by dose curve; tested in HEK293 cells; note: potency is the fitted concentration of half-maximal effect
FMDV antiviral: High Throughput Screening for Foot and Mouth Disease Virus Antivirals; FMDV antiviral cell-based qHTS; AID 1159524, 2015; Potency, µM (titrated, usually from 57.9 µM), inactives show at the highest dose activity change, negative = inhibition, most hits filed as inhibitors; 1.2% of 410,000 active; calls by dose curve; tested in HEK293T cells; note: read-out not given here; potency is the fitted concentration of half-maximal effect; nearly all actives have a fitted effect of over 45% in size
HCMV antiviral: qHTS Assay for inhibitors of the human cytomegalovirus (HCMV); HFF cells, HCMV-luciferase reporter, 72 h; stronger effect = lower value; activity change, negative = inhibition, % at 57.5 µM; 4.5% of 410,000 active; AID 1259415, 2018; in the data active = activity change below about -60%; inconclusive = no clear call, values can overlap the other calls; inactive = above about -39%
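After 16 h attachment at 37C, HFF cells received test compound and HCMV-luciferase (1 PFU/cell); reporter luminescence read 72 h later, data normalized against buffer-only and known inhibitor Salinomycin.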
The depositor's hits bear a star; ? = inconclusive; / = no result shown; [ ] = dose if it differs, or a comment. % is set by controls: 0 for no effect and ±100 for the full control effect.

SMILES | HCV inh | Lassa entry inh | Marburg entry inh | FMDV antiviral | HCMV antiviral
Cc1ccc(C(=O)c2cn(Cc3ccccc3F)c3cc4c(cc3c2=O)OCO4)cc1 | / | 29%[46.1 µM] | -3%[46.1 µM] | -23% | -36
CCOC(=O)C1(Cc2ccc(Cl)cc2)CCN(Cc2ccon2)CC1 | 1% | / | / | -22% | -66*
O=c1[nH]c(=O)n([C@H]2C[C@H](O)[C@@H](CO)O2)cc1F | ? | 0.29µM* | ? | -16% | -67*
COc1cccc(Cn2c(SCC(=O)N(C)c3ccccc3)nc3ccccc32)c1 | / | ? | / | ? | -60*
COc1ccc(Cl)cc1C(=O)Nc1ccc(NC(=O)c2ccco2)cc1 | ? | 3% | 0% | -2% | /
COc1ccc(-c2nc3ccccc3n2Cc2ccc(C)cc2)cc1 | ? | 1% | 9%[46.1 µM] | 10% | -33
CN(C)c1ccc(CC(=O)N2CCCC(c3cc(C(=O)Nc4ccc(C(C)(C)C)cc4)no3)C2)cc1 (stereo not given) | / | / | / | 18µM* | -75*
COc1cc(/C=C2\C(=O)ON=C2c2ccccc2)cc(OC)c1OC | -12% | -2% | -14% | 25µM* | -7
Fc1cccc(-c2nnn3c2nc(NC2CCCCC2)c2ccccc23)c1 | / | 24%[46.1 µM] | ? | -16% | 53
COC1=C(OC)C(=O)C(Sc2ccc3ccccc3c2)=CC1=O | ? | ? | ? | 0% | -81*
COc1ccc(N/C(C)=C2/C(=O)C(=O)N(CCO)C2c2ccc([N+](=O)[O-])cc2)cc1 (stereo not given) | -7% | -14% | 1% | -16% | -99*
Cc1ccccc1OCC(=O)Nc1nnc(SCc2cc(=O)n3cc(Cl)ccc3n2)s1 | / | -3%[46.1 µM] | / | -7% | -30
Brc1ccc(CN2CCc3nc(Nc4ccccc4)ncc3C2)s1 | / | 17%[46.1 µM] | / | 16% | -5
Cc1ccc(S(=O)(=O)c2c(C(=O)c3ccccc3)cnc3cc4c(cc23)OCCO4)cc1 | -3% | ? | ? | 13% | -99*
O=C(Nc1ccc(Cl)c(Cl)c1)Nc1ccccc1C(=O)O | -9% | 3.5µM* | ? | -70% | -79*
N#CC(=C(/N)Sc1ccccc1N)/C(C#N)=C(\N)Sc1ccccc1N | / | / | ? | -1% | /
CCc1ccccc1-n1nnc(-c2nsc(NC(=O)c3ccc(C)c(C)c3)n2)c1C | / | ? | / | 11µM* | -92*
COc1ccc(C(=O)Nc2ccccc2-c2nnn(CC(N)=O)n2)cc1 | -12% | 2% | -4%[46.1 µM] | ? | -23
Cc1ccc(Cl)cc1N1CCN(C(=O)c2ccc(CN3CCOCC3)cc2)CC1 | 25µM* | -30% | ? | / | 6
C=CCN1C(=O)[C@@]2(CC(C)=C[C@@H](COc3ccccc3)O2)c2ccccc21 | / | / | 2%[14.2 µM] | / | /
COc1ccc(/C=C/C(=O)Nc2ccc(C(C)=O)cc2)cc1S(=O)(=O)N1CCOCC1 | / | / | / | -14% | 6
COc1ccc(C(=O)NNC(=O)c2ccccn2)cc1 | 0% | ? | ? | 1.8µM* | -84*
COc1ccc(CNC(=O)c2ccc(N(C)S(=O)(=O)c3ccc(C)cc3)cc2)cc1 | 4.5µM* | ? | ? | -15% | 27
Cc1ccc(C(=O)NCCC2=CCCCC2)cc1S(=O)(=O)N1CCCCC1 | ? | 7.9µM* | ? | -1% | -32
CC1(C)Cc2c(sc3ncn(N)c(=N)c23)CO1 | -2% | 1% | 29% | -22% | -9
SMILES | HCV inh | Lassa entry inh | Marburg entry inh | FMDV antiviral | HCMV antiviral
N#Cc1ccccc1NC(=O)C(=O)NCC(c1cccnc1)N1CCN(c2ccccc2)CC1 (stereo not given) | / | 0%[46.1 µM] | / | 0% | 5
NC(=O)c1nsc(C(=O)N(Cc2ccco2)C(C(=O)NCc2ccc(F)cc2)c2ccc(O)cc2)c1N (stereo not given) | -25% | / | 2%[46.1 µM] | -1% | -29
CCOc1ccccc1NC(=O)c1cccc(NC(=O)c2ccco2)c1 | 3.2µM* | ? | ? | ? | ?
O=C(NCc1cccnc1)c1cnn(-c2ncc3c(n2)-c2ccccc2CCC3)c1C1CC1 | / | / | / | -14% | /
Fc1ccc(COc2ccc(Br)cc2CNCc2ccncc2)cc1 | 10µM* | -21% | ? | ? | ?
COC(=O)c1cc(OC(C)C)ccc1NC(=O)[C@@]1(Sc2ccc(OC)cc2)CC(=O)N[C@@H]1c1ccc(OC)cc1 | / | / | / | / | -39
CC(C)CC(=O)Nc1nnc(S(=O)(=O)N(C)Cc2ccc(Cl)cc2)s1 | / | 3%[46.1 µM] | / | 8% | 0
Cc1ccc2c(c1)c1c(c(=O)n(-c3ccccc3C)c(=O)n1CC(=O)NCCC1=CCCCC1)n2C | / | -2%[46.1 µM] | / | ? | 18
CCOc1cc(C#N)c(NC(=O)c2cccc(S(=O)(=O)N3CCOCC3)c2)cc1OCC | / | 11%[46.1 µM] | 3%[46.1 µM] | 0% | -6
CC(=O)N(/N=C1\Sc2ccccc2C1=O)c1ccc(C)cc1C | 4% | 10µM* | ? | ? | -86*
Clc1cccc(N2CCN(c3ncnc4c3nc3n4CCCCC3)CC2)c1 | / | ? | 2.8µM* | 11µM* | -73*
CN1C(=O)c2[nH]nc(-c3ccc(F)cc3)c2C1c1cccc(O)c1 (stereo not given) | / | 25%[46.1 µM] | 12%[46.1 µM] | -23% | 13
N/C(=N\OC(=O)c1cccc(Cn2cc(C(F)(F)F)ccc2=O)c1)c1ccccc1 | ? | / | / | 1% | ?
Clc1ccc(Cn2cnc3ccccc32)cc1 | ? | -25%[46.1 µM] | ? | ? | -70*
O=S(=O)(c1ccc2ccccc2c1)N1CCC(c2nc(-c3ccncc3)no2)CC1 | 8.9µM* | -13% | ? | ? | -73*
COCCn1c(-c2ccc(SC)cc2)nc2c1c(=O)[nH]c(=O)n2CC(C)C | -9% | ? | -10%[46.1 µM] | 24% | 31
c1ccc(C[C@H]2CN=C(Nc3ccccc3)N2CCCC2CCCCC2)cc1 | 4µM* | / | / | -18% | -61*
Cc1cnc(NC(=O)c2ccc(OCC3CCCO3)cc2)s1 (stereo not given) | -19% | 1.8µM* | ? | -83% | 17
CC(C)(C)c1ccc(NC(=S)NCc2cccnc2)cc1 | 32µM* | / | / | 3% | -13
Cc1cc(SCC(=O)Nc2ccc(Cl)cc2)nc2ccccc12 | / | 14%[46.1 µM] | ? | -17% | -34
O=C(c1ccco1)N1CCN(C(=O)c2cc(-c3ccccc3)nc3ccccc23)CC1 | -4% | ? | ? | 8% | 69
Cn1c(=O)n(Cc2ccccc2Br)c2ccccc21 | -12% | / | ? | -15% | -62*
CC(C)CCNc1nc(Nc2ccccc2)c2cnn(C)c2n1 | / | 27%[46.1 µM] | / | -10% | 52
CC1(C)Cc2c(c(N3CCOCC3)nc3sc4c(NN)ncnc4c23)CS1 | ? | -10% | ? | -5% | -88*
